# Test results reported in the supplement of paper PMC10849652.
# Targets with a hit are over-represented here; the source holds about 7,900 in all. About 0.6% of all pairs of compound and target were hits. Unmarked numbers belong to inactive results.
# Tests used:
# Assay in all cases: log2 fold change, soluble protein after heating vs DMSO (PISA); higher = thermal stabilisation; K562 cells, 10 uM, 30 min; active = over 0.2 and 3.5 SD of the protein, either way, in both replicates (recomputed)
# [1] = compound: C#Cc1cccc(Nc2ncnc3cc(OCCOC)c(OCCOC)cc23)c1 [erlotinib]
# In short: (§1)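 Thermal stability values are relative to control samples and come from duplicates. They are expressed as log2 fold changes. For measurement, K562 cells (2×10^6 cells/mL) received 10 μM compound for 30 min, and aliquots were heated for 3 min over 48°C-58°C, pooled, and extracted at 4°C in PBS with 0.5% NP-40. Soluble protein, the supernatant after 21,000xg for 90 min, was quantified by TMTpro 16plex LC-MS/MS with equalised channel sums.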
# [2] = compound: C/C(=N\NC(=O)C1=CC(=CC=C1)S(=O)(=O)N2CCOCC2)/C3=C(C=CC(=C3)Cl)O
# In short: as §1
# [3] = compound: C1=CC(=C(C=C1Cl)C2=NC3=NC=CN=C3C(=N2)NC4=CC=NC=C4)F
# In short: as §1
# [4] = compound: C1=CC(=CC=C1C2=NC3=C(N2)C=C(C=C3)C(=O)N)OC4=CC=C(C=C4)Cl
# In short: as §1
# [5] = compound: C1=CC2=C(C=CC(=C2)/C=C\3/C(=O)NC(=NCC4=CC=CS4)S3)N=C1
# In short: as §1
# [6] = compound: C1=CC2=NC=CN=C2C=C1/C=C/3\C(=O)NC(=O)S3
# In short: as §1
# [7] = compound: C1=CC=C(C=C1)C2=NC(=C(N2)C3=CC=NC=C3)C4=CC(=C(C=C4)Cl)O
# In short: as §1
# [8] = compound: C1=CC=C2C(=C1)C3=NNC4=CC=CC(=C43)C2=O
# In short: as §1
# [9] = compound: C1CCN(C1)C(=O)NC2=CC=CC(=C2)NC3=NC=C(C(=N3)NCCC4=CN=CN4)Br
# In short: as §1
# [10] = compound: C1CN(CCC1(CC2=CC=C(C=C2)Cl)N)C3=NC=NC4=C3C=CN4
# In short: as §1
# [11] = compound: C1COCCN1CCN2C3=CC=CC=C3N=C2NC(=O)C4=CC(=CC=C4)[N+](=O)[O-] [IRAK-1-4 Inhibitor I]
# In short: as §1
# [12] = compound: C=CC(=O)N1CCC[C@@H](n2nc(-c3ccc(Oc4ccccc4)cc3)c3c(N)ncnc32)C1 [ibrutinib]
# In short: as §1
# [13] = compound: CC(=O)c1cnc2ccc(-c3cc(Cl)c(O)c(Cl)c3)nc2c1N[C@H]1CC[C@H](CN(C)C)CC1
# In short: as §1
# [14] = compound: CC(C)(C)Cn1c(N)nc2ccc(-c3[nH]c(C(C)(C)C)nc3-c3ccc(F)cc3)nc21 [ralimetinib]
# In short: as §1
# [15] = compound: CC(C)(O)CC(=O)NCCn1ccc2ncnc(Nc3ccc(Oc4cccc(C(F)(F)F)c4)c(Cl)c3)c21
# In short: as §1
# [16] = compound: CC(C)C1=C2N=C(C=C(N2N=C1)NCC3=CC=CC=C3)NCCCCCCN
# In short: as §1
# [17] = compound: CC(C)C[C@@H](C=O)NC(=O)[C@H](CC(C)C)NC(=O)[C@H](CC(C)C)NC(=O)OCc1ccccc1
# In short: as §1
# [18] = compound: CC(C)N(C[C@H]1O[C@@H](n2cnc3c(N)ncnc32)[C@H](O)[C@@H]1O)[C@H]1C[C@@H](CCc2nc3cc(C(C)(C)C)ccc3[nH]2)C1 [pinometostat]
# In short: as §1
# [19] = compound: CC1=C(C(CC(=O)N1)C2=CC=C(C=C2)C(F)(F)F)C(=O)NC3=C(C=C4C(=C3)C=NN4)F
# In short: as §1
# [20] = compound: CC1=C(C2=C(C=C1)C(=O)C3=CC=CC=C3N2CCCN)C
# In short: as §1
# UniProt Q8N6D5, sequence (Q8N6D5 whole entry, looked up): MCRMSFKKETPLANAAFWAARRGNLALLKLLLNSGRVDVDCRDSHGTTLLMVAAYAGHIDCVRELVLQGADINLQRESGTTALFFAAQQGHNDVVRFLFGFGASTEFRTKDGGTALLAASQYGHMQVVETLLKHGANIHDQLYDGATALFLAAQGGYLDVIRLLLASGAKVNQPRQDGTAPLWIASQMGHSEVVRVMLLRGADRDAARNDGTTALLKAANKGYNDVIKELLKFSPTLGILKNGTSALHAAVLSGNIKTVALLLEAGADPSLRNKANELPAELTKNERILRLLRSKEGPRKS
# UniProt O43861, sequence (O43861 whole entry, looked up): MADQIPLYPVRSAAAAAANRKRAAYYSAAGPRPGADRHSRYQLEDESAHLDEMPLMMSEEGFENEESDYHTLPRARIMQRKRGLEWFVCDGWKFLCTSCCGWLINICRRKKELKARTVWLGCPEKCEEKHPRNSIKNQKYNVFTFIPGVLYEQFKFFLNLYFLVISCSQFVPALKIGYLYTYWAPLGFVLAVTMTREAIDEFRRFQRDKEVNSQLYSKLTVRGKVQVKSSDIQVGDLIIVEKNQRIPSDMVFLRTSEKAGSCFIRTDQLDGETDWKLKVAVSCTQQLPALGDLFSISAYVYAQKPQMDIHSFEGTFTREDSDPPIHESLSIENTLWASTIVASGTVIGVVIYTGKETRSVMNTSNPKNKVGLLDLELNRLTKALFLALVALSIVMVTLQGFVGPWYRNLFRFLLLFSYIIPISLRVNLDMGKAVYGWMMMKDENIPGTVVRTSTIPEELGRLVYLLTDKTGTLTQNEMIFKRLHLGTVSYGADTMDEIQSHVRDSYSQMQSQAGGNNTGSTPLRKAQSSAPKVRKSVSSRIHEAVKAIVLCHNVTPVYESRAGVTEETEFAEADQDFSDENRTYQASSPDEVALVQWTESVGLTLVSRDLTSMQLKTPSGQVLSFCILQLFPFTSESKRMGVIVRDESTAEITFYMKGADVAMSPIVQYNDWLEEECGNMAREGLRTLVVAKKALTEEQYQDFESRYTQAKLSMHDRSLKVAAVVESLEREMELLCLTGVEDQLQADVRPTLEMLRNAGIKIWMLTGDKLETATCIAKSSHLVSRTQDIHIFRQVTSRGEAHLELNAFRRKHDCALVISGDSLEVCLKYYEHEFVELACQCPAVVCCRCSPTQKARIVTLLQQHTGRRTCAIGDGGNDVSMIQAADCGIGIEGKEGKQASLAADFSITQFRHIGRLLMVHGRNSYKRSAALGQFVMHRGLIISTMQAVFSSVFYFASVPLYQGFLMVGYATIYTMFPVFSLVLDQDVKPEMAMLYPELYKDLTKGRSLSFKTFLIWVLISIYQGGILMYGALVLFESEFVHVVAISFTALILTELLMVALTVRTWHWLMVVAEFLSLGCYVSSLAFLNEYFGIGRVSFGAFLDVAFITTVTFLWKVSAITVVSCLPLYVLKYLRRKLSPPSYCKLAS
# UniProt Q13685, sequence (Q13685 whole entry, looked up): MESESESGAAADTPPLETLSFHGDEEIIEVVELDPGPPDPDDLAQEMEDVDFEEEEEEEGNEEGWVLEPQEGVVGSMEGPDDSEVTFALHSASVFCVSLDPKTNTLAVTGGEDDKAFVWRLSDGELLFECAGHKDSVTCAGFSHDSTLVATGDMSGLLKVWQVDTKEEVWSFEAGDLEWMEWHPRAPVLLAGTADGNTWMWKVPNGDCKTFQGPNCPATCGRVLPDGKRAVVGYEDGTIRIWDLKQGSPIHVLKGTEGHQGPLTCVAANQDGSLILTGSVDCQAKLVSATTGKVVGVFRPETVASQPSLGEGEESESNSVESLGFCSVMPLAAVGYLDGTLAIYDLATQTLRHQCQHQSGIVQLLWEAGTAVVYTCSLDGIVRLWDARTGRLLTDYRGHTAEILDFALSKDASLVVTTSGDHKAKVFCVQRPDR
# UniProt P53680, sequence (P53680 whole entry, looked up): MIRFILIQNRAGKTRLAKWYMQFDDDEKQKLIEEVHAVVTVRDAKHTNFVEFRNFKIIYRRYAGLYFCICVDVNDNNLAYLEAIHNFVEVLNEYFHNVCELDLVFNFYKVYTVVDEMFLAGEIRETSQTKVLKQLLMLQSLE
# UniProt Q93050, sequence (Q93050 whole entry, looked up): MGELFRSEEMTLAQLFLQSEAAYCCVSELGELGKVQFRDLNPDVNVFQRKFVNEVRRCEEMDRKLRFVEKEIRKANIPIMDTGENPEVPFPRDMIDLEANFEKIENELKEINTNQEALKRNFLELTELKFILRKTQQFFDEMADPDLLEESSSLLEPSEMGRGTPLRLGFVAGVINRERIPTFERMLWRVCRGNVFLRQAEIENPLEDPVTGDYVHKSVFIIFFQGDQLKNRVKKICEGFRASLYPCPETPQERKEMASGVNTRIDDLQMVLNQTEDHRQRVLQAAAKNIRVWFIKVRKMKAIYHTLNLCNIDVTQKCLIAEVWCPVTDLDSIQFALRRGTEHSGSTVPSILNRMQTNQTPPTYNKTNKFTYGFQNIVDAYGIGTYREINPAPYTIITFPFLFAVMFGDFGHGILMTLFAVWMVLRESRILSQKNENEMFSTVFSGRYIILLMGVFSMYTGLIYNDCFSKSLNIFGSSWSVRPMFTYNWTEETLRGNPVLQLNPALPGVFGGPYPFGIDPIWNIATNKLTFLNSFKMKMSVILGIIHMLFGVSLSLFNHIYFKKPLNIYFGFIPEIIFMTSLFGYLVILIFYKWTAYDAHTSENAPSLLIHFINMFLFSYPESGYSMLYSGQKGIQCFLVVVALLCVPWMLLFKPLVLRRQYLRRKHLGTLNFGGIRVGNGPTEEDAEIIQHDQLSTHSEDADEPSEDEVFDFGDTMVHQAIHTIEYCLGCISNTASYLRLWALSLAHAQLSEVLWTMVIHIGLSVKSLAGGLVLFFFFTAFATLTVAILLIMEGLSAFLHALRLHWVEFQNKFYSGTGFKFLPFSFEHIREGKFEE
# UniProt P17707, sequence (P17707 whole entry, looked up): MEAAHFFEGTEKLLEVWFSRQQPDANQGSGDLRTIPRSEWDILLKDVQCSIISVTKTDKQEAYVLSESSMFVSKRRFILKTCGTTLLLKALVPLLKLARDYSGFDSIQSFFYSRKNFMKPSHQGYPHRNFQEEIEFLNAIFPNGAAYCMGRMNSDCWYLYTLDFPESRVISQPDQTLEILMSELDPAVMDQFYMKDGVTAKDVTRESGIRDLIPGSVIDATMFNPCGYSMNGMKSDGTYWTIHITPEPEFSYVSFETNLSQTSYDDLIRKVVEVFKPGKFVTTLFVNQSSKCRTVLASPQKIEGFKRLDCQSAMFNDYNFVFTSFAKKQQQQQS
# UniProt Q9UQB8, sequence (Q9UQB8 whole entry, looked up): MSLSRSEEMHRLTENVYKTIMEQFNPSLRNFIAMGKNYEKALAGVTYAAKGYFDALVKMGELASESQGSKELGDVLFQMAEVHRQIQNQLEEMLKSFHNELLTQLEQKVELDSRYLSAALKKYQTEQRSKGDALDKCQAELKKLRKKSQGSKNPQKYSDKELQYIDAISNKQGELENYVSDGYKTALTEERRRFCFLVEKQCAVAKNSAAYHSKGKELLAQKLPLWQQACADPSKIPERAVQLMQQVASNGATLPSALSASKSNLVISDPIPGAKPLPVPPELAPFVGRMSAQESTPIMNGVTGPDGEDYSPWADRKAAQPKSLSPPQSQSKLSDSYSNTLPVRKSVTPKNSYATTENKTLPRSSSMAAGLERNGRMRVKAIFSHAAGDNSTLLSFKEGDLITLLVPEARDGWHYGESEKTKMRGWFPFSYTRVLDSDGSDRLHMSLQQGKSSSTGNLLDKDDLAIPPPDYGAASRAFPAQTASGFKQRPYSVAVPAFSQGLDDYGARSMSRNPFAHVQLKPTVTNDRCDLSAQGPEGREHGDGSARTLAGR
# UniProt Q9UEY8, sequence (Q9UEY8 whole entry, looked up): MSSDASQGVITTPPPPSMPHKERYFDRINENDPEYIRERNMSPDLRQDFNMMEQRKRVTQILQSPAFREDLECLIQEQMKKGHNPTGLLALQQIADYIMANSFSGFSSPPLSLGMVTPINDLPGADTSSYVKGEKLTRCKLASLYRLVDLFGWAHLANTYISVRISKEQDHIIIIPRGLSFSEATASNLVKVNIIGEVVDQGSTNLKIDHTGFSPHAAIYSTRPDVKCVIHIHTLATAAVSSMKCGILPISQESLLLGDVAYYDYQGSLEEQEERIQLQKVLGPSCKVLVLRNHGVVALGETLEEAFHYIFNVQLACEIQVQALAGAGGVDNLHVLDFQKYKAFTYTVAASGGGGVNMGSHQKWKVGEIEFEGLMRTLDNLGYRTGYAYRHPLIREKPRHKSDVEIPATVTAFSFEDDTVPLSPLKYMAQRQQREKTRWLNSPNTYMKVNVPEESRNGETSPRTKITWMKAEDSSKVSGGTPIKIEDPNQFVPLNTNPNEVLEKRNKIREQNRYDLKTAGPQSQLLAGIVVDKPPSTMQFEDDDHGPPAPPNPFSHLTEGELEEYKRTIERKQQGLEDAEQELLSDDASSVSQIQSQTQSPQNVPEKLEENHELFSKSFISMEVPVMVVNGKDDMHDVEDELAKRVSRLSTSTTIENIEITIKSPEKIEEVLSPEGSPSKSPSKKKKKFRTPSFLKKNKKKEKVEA
Target,log2 fold change [1],log2 fold change [2],log2 fold change [3],log2 fold change [4],log2 fold change [5],log2 fold change [6],log2 fold change [7],log2 fold change [8],log2 fold change [9],log2 fold change [10],log2 fold change [11],log2 fold change [12],log2 fold change [13],log2 fold change [14],log2 fold change [15],log2 fold change [16],log2 fold change [17],log2 fold change [18],log2 fold change [19],log2 fold change [20]
ATP6V0A1 isoform 3 (UniProt Q93050),-0.086,-0.041,-0.176,0.061,0,-0.008,-0.232,0.052,-0.066,-0.195,-0.068,0,-0.033,0.087,0.019,-0.463 (active),0.125,0.198,0.067,0.011
BAIAP2 (UniProt Q9UQB8),0.033,0.089,0.012,-0.008,0.018,0.017,0.014,-0.063,-0.101,-0.016,-0.016,-0.032,-0.265 (active),-0.034,-0.033,-0.056,0.062,0,0.001,0.041
ADD3 (UniProt Q9UEY8),0.018,0,-0.008,0.025,0.02,0.013,-0.025,-0.024,-0.015,0.031,0.063,0.025,-0.29 (active),-0.011,0.008,0.097,0.018,-0.034,0.019,0.014
AP2S1 (UniProt P53680),-0.1,0.148,-0.056,-0.018,0.052,0.013,-0.011,-0.27 (active),-0.354 (active),-0.003,-0.054,-0.01,-0.117,-0.017,-0.003,0.028,-0.07,0.038,-0.009,0.091
ATP9B (UniProt O43861),0.406 (active),0.099,0.01,-0.132,-0.029,-0.045,0.033,-0.038,0.027,-0.064,0.061,-0.068,-0.034,-0.077,-0.054,-0.071,-0.024,-0.064,-0.004,0.003
AMD1 (UniProt P17707),0.078,-0.004,0.039,0.094,0.091,-0.002,0.127,0.035,-0.224,0.025,-0.018,-0.043,-0.086,-0.307 (active),-0.031,-0.073,0.276,-0.025,0.04,0.051
ANKRD29 (UniProt Q8N6D5),0.243,-0.445 (active),0.083,-0.021,0.223,-0.015,-0.046,0.098,-0.025,0.096,-0.001,-0.18,0.026,-0.057,-0.15,0.007,-0.153,-0.012,0.009,0.024
AAMP (UniProt Q13685),0.025,-0.032,0.006,-0.003,0.042,0.074,-0.007,0.003,-0.006,0.085,0.007,0.023,0.064,0.031,0.04,-0.051,-0.02,0.007,0,0.225 (active)
